We go through four sequences from paper PMC11006913.

Common to all, as to test: PBM; 200 nM protein, PBS
Settings in all cases: dsDNA, one strand shown

Assay [1] deals with HESX1 (Homo sapiens, UniProt Q9UBX0 95-180, R165K).
The target in assay [2] is SHOX (Homo sapiens, UniProt O15266 103-189).
Assay [3] addresses HESX1 (Homo sapiens, UniProt Q9UBX0 95-180).
The target of assay [4] is SHOX (Homo sapiens, UniProt O15266 103-189, R173C).
Assay [5] deals with HESX1 (Homo sapiens, UniProt Q9UBX0 95-180, R109Q).
The target in assay [6] is HESX1 (Homo sapiens, UniProt Q9UBX0 95-180, P111T).
For assay [7], the target named is HESX1 (Homo sapiens, UniProt Q9UBX0 95-180, F115L).
The target in assay [8] is ALX4 (Homo sapiens, UniProt Q9H161 200-286).
The target of assay [9] is PRRX1 (Homo sapiens, UniProt P54821 80-166, F113S).
The target in assay [10] is ALX4 (Homo sapiens, UniProt Q9H161 200-286, Q225E).
For assay [11], the target named is MSX2 (Homo sapiens, UniProt P35548 130-214, R199I).
Assay [12] deals with ALX1 (Homo sapiens, UniProt Q15699 118-204, L144V).
The target in assay [13] is ALX1 (Homo sapiens, UniProt Q15699 118-204, L144R).
Assay [14] concerns the target PROP1 (Homo sapiens, UniProt O75360 56-141).
The target in assay [15] is PROP1 (Homo sapiens, UniProt O75360 56-141, R99H).
The next assay concerns the target ALX3 (Homo sapiens, UniProt O95076 139-225, L168Q).
The target in assay [16] is PROP1 (Homo sapiens, UniProt O75360 56-141, F88S).
Assay [17] addresses MSX2 (Homo sapiens, UniProt P35548 130-214, F161Y).
The target in assay [18] is ALX1 (Homo sapiens, UniProt Q15699 118-204).
For assay [19], the target named is PRRX1 (Homo sapiens, UniProt P54821 80-166).
PRRX1 (Homo sapiens, UniProt P54821 80-166), sequence (P54821 80-166): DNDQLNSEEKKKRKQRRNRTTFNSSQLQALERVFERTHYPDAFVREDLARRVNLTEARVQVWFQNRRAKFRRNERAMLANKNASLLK

MSX2 (Homo sapiens, UniProt P35548 130-214, F161Y), sequence (P35548 130-214 F161Y): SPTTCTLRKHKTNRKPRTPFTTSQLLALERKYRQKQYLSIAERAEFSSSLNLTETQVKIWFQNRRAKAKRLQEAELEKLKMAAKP
ALX4 (Homo sapiens, UniProt Q9H161 200-286, Q225E), sequence (Q9H161 200-286 Q225E): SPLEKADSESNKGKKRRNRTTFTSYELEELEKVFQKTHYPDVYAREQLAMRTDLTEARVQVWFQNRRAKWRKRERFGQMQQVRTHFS
HESX1 (Homo sapiens, UniProt Q9UBX0 95-180, R109Q), sequence (Q9UBX0 95-180 R109Q): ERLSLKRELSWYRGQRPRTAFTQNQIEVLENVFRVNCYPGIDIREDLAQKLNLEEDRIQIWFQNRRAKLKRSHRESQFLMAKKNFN
ALX3, sequence (O95076 139-225 L168Q): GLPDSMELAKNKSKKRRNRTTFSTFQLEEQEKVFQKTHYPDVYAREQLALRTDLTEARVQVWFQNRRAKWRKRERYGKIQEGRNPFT
MSX2 (Homo sapiens, UniProt P35548 130-214, R199I), sequence (P35548 130-214 R199I): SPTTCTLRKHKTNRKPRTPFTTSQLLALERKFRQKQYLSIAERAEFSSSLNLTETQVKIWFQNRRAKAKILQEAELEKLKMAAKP
ALX1 (Homo sapiens, UniProt Q15699 118-204, L144R), sequence (Q15699 118-204 L144R): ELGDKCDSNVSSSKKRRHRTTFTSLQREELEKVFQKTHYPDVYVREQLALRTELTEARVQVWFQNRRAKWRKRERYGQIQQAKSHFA
ALX1 (Homo sapiens, UniProt Q15699 118-204, L144V), sequence (Q15699 118-204 L144V): as the sequence (Q15699 118-204 L144R) above, with R27V counted along it
PROP1 (Homo sapiens, UniProt O75360 56-141, R99H), sequence (O75360 56-141 R99H): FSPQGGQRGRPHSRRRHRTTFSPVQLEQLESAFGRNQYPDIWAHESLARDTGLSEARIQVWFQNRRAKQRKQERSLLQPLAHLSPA
HESX1 (Homo sapiens, UniProt Q9UBX0 95-180, F115L), sequence (Q9UBX0 95-180 F115L): as the sequence (Q9UBX0 95-180 R109Q) above, with Q15R, F21L counted along it
SHOX (Homo sapiens, UniProt O15266 103-189), sequence (O15266 103-189): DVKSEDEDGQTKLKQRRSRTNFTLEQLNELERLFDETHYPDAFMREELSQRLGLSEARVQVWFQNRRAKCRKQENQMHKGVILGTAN
HESX1 (Homo sapiens, UniProt Q9UBX0 95-180), sequence (Q9UBX0 95-180): as the sequence (Q9UBX0 95-180 R109Q) above, with Q15R counted along it
SHOX (Homo sapiens, UniProt O15266 103-189, R173C), sequence (O15266 103-189 R173C): as the sequence (O15266 103-189) above, with R71C counted along it
HESX1 (Homo sapiens, UniProt Q9UBX0 95-180, P111T), sequence (Q9UBX0 95-180 P111T): as the sequence (Q9UBX0 95-180 R109Q) above, with Q15R, P17T counted along it
PROP1 (Homo sapiens, UniProt O75360 56-141), sequence (O75360 56-141): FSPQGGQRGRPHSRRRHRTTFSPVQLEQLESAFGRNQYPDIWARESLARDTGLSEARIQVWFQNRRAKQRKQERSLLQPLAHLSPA
PRRX1 (Homo sapiens, UniProt P54821 80-166, F113S), sequence (P54821 80-166 F113S): as the sequence (P54821 80-166) above, with F34S counted along it
ALX4 (Homo sapiens, UniProt Q9H161 200-286), sequence (Q9H161 200-286): as the sequence (Q9H161 200-286 Q225E) above, with E26Q counted along it
ALX1 (Homo sapiens, UniProt Q15699 118-204), sequence (Q15699 118-204): as the sequence (Q15699 118-204 L144R) above, with R27L counted along it
HESX1 (Homo sapiens, UniProt Q9UBX0 95-180, R165K), sequence (Q9UBX0 95-180 R165K): as the sequence (Q9UBX0 95-180 R109Q) above, with Q15R, R71K counted along it
PROP1 (Homo sapiens, UniProt O75360 56-141, F88S), sequence (O75360 56-141 F88S): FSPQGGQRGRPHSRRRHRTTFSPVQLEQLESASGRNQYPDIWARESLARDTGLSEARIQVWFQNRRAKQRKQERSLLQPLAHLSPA

In the case of GGAAGACC, the binding signal in the assay with HESX1 [1] is 6.27 upbm affinity estimate (log intensity, higher = more binding, comparable within an allelic series); in the assay with SHOX [2] it was 7.12 upbm affinity estimate (log intensity, higher = more binding, comparable within an allelic series); with HESX1 [3], 6.19 upbm affinity estimate (log intensity, higher = more binding, comparable within an allelic series); in the assay with SHOX [4] it was 7.18 upbm affinity estimate (log intensity, higher = more binding, comparable within an allelic series); with HESX1 [5] it was 6.45 upbm affinity estimate (log intensity, higher = more binding, comparable within an allelic series); in the assay with HESX1 [6], 6.41 upbm affinity estimate (log intensity, higher = more binding, comparable within an allelic series). The binding signal with HESX1 [7] was 6.45 upbm affinity estimate (log intensity, higher = more binding, comparable within an allelic series).
Turning to CCCAATTA, the binding signal with HESX1 [1] is 13.2 upbm affinity estimate (log intensity, higher = more binding, comparable within an allelic series); with SHOX [2] it was 12.5 upbm affinity estimate (log intensity, higher = more binding, comparable within an allelic series); in the assay with ALX4 [8] it was 13.9 upbm affinity estimate (log intensity, higher = more binding, comparable within an allelic series); with PRRX1 [9] it was 11.3 upbm affinity estimate (log intensity, higher = more binding, comparable within an allelic series); with ALX4 [10], 13.5 upbm affinity estimate (log intensity, higher = more binding, comparable within an allelic series); with HESX1 [3], 13.1 upbm affinity estimate (log intensity, higher = more binding, comparable within an allelic series). The binding signal was 13 upbm affinity estimate (log intensity, higher = more binding, comparable within an allelic series) with MSX2 [11]; 11.9 upbm affinity estimate (log intensity, higher = more binding, comparable within an allelic series) with ALX1 [12]; 9.78 upbm affinity estimate (log intensity, higher = more binding, comparable within an allelic series) with SHOX [4]; 11.6 upbm affinity estimate (log intensity, higher = more binding, comparable within an allelic series) in the assay with ALX1 [13]; 11.6 upbm affinity estimate (log intensity, higher = more binding, comparable within an allelic series) with PROP1 [14]; 9.78 upbm affinity estimate (log intensity, higher = more binding, comparable within an allelic series) with HESX1 [5]. Moreover, the binding signal was 11.8 upbm affinity estimate (log intensity, higher = more binding, comparable within an allelic series) with PROP1 [15]; 10.7 upbm affinity estimate (log intensity, higher = more binding, comparable within an allelic series) with ALX3; 11.7 upbm affinity estimate (log intensity, higher = more binding, comparable within an allelic series) with HESX1 [6]; 7.5 upbm affinity estimate (log intensity, higher = more binding, comparable within an allelic series) with PROP1 [16]; 13.7 upbm affinity estimate (log intensity, higher = more binding, comparable within an allelic series) with MSX2 [17]; 8.14 upbm affinity estimate (log intensity, higher = more binding, comparable within an allelic series) with HESX1 [7]. For the same sequence, the binding signal with ALX1 [18] is 12.5 upbm affinity estimate (log intensity, higher = more binding, comparable within an allelic series); with PRRX1 [19], 13.4 upbm affinity estimate (log intensity, higher = more binding, comparable within an allelic series).
On to AATTAAGT, for which the binding signal in the assay with HESX1 [1] was 11.6 upbm affinity estimate (log intensity, higher = more binding, comparable within an allelic series); in the assay with SHOX [2], 11.8 upbm affinity estimate (log intensity, higher = more binding, comparable within an allelic series); in the assay with ALX4 [8], 13.9 upbm affinity estimate (log intensity, higher = more binding, comparable within an allelic series); with PRRX1 [9] it was 11.2 upbm affinity estimate (log intensity, higher = more binding, comparable within an allelic series); in the assay with ALX4 [10] it was 13 upbm affinity estimate (log intensity, higher = more binding, comparable within an allelic series); with HESX1 [3], 11.6 upbm affinity estimate (log intensity, higher = more binding, comparable within an allelic series). Moreover, the binding signal was 12.2 upbm affinity estimate (log intensity, higher = more binding, comparable within an allelic series) with MSX2 [11]; 11.7 upbm affinity estimate (log intensity, higher = more binding, comparable within an allelic series) with ALX1 [12]; 9.31 upbm affinity estimate (log intensity, higher = more binding, comparable within an allelic series) with SHOX [4]; 11.4 upbm affinity estimate (log intensity, higher = more binding, comparable within an allelic series) with ALX1 [13]; 11.3 upbm affinity estimate (log intensity, higher = more binding, comparable within an allelic series) with PROP1 [14]; 8.53 upbm affinity estimate (log intensity, higher = more binding, comparable within an allelic series) in the assay with HESX1 [5]. The binding signal is 11.2 upbm affinity estimate (log intensity, higher = more binding, comparable within an allelic series) with PROP1 [15]; 10.5 upbm affinity estimate (log intensity, higher = more binding, comparable within an allelic series) with ALX3; 10.3 upbm affinity estimate (log intensity, higher = more binding, comparable within an allelic series) with HESX1 [6]; 7.71 upbm affinity estimate (log intensity, higher = more binding, comparable within an allelic series) in the assay with PROP1 [16]; 12.9 upbm affinity estimate (log intensity, higher = more binding, comparable within an allelic series) with MSX2 [17]; 7.65 upbm affinity estimate (log intensity, higher = more binding, comparable within an allelic series) with HESX1 [7]. The binding signal is 12.3 upbm affinity estimate (log intensity, higher = more binding, comparable within an allelic series) with ALX1 [18] and 13.3 upbm affinity estimate (log intensity, higher = more binding, comparable within an allelic series) with PRRX1 [19].
As for TAATTGAA, the binding signal with HESX1 [1] is 12.9 upbm affinity estimate (log intensity, higher = more binding, comparable within an allelic series); with SHOX [2] it was 12 upbm affinity estimate (log intensity, higher = more binding, comparable within an allelic series); with ALX4 [8] it was 13.9 upbm affinity estimate (log intensity, higher = more binding, comparable within an allelic series); in the assay with PRRX1 [9] it was 11.2 upbm affinity estimate (log intensity, higher = more binding, comparable within an allelic series); in the assay with ALX4 [10], 13.2 upbm affinity estimate (log intensity, higher = more binding, comparable within an allelic series); with HESX1 [3] it was 12.9 upbm affinity estimate (log intensity, higher = more binding, comparable within an allelic series). For the same sequence, the binding signal in the assay with MSX2 [11] was 12.5 upbm affinity estimate (log intensity, higher = more binding, comparable within an allelic series); with ALX1 [12], 11.6 upbm affinity estimate (log intensity, higher = more binding, comparable within an allelic series); in the assay with SHOX [4], 9.58 upbm affinity estimate (log intensity, higher = more binding, comparable within an allelic series); with ALX1 [13] it was 11.3 upbm affinity estimate (log intensity, higher = more binding, comparable within an allelic series); with PROP1 [14], 11.5 upbm affinity estimate (log intensity, higher = more binding, comparable within an allelic series); with HESX1 [5], 9.18 upbm affinity estimate (log intensity, higher = more binding, comparable within an allelic series). The binding signal with PROP1 [15] is 11.6 upbm affinity estimate (log intensity, higher = more binding, comparable within an allelic series); with ALX3, 10.6 upbm affinity estimate (log intensity, higher = more binding, comparable within an allelic series); with HESX1 [6], 11.4 upbm affinity estimate (log intensity, higher = more binding, comparable within an allelic series); with PROP1 [16] it was 7.68 upbm affinity estimate (log intensity, higher = more binding, comparable within an allelic series); with MSX2 [17], 13.2 upbm affinity estimate (log intensity, higher = more binding, comparable within an allelic series); in the assay with HESX1 [7], 7.71 upbm affinity estimate (log intensity, higher = more binding, comparable within an allelic series). The binding signal in the assay with ALX1 [18] is 12.3 upbm affinity estimate (log intensity, higher = more binding, comparable within an allelic series); with PRRX1 [19], 13.3 upbm affinity estimate (log intensity, higher = more binding, comparable within an allelic series).
